Measured values taken from PubChem BioAssay.

Assay: inhibition of PAO1 biofilm formation – strain PAO1, LB-PBS medium, absorbance 600 nm, primary screen (AID 1176)
Conditions: P. aeruginosa PAO1 growth/biofilm, A600, 12 h; higher = more signal
Also: test concentration not given here.

z-score, inactive:
C[C@H]1CC[C@H]2C(=O)OC(COc3ccc(C(C)(C)C)cc3)CN2[C@@H]1c1ccc(Br)cc1 (stereo partly drawn) 1.18
COCCNC(=O)OCC1CCCC2(CC(OC(=O)NCc3cccc4ccccc34)CC(CCC(=O)N[C@@H](C)C(=O)OC)O2)O1 (stereo partly drawn) -0.303
CC(C)CON=C1[C@H]2CCn3c(=O)n(C)c(=O)n3[C@H]2[C@H](O)[C@@H]2O[C@H]12 -0.425
CO[C@H]1COC(=O)[C@H](CCSC)NC(=O)CC=C[C@@H](C)[C@H](OC)COC(=O)[C@@H](OCc2ccccc2)C=C[C@@H]1C -1.38
CC(CCN1CCCCc2nc(C)c(C)cc21)=NOC[C@@H](O)[C@H]1O[C@@H]2OC(C)(C)O[C@@H]2[C@H]1O 0.335
CC(C)(C)N1C(=O)[C@H]2[C@H]3[C@H](O)[C@H](O)CC(=NOC[C@@H](O)COCc4ccco4)[C@@H]3CC[C@H]2C1=O 0.213
C=CC[C@@H]1C=C[C@H](ON=C2C[C@@H](O)[C@@H](O)[C@@H]3[C@@H]4C(=O)N(CC)C(=O)[C@@H]4CC[C@@H]23)[C@@H](CO)O1 -0.0781
CCOC(=O)NN=C1C[C@@H](O)[C@@H](O)[C@@H]2[C@@H]3C(=O)N(CC)C(=O)[C@@H]3CC[C@H]12 0.0578

Assay: growth modulation of vineyard yeast isolate – strain RM11-1a, OD600, basal, 24 h, primary screen (AID 1177);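 also: cultures grown under basal conditions with no added stressor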
Conditions: S. cerevisiae RM11-1a growth, OD600, 24 h; higher = more signal, called active from +8 up or from −8 down

z-score, inactive:
COC(=O)[C@H](C)NC(=O)CCC1CC(OC(=O)NCc2cccc3ccccc23)CC2(CCCC(COC(=O)NCCc3ccccc3OC)O2)O1 (stereo partly drawn) 1.61
CO[C@@H](C(C)C)[C@@H](C)C1OC(=O)CC1O (stereo partly drawn) -0.622
COc1ccc(COC(=O)NN=C2C[C@@H](O)[C@@H](O)[C@@H]3[C@@H]4C(=O)N(C[C@@H]5CCCO5)C(=O)[C@@H]4CC[C@H]23)cc1 0.293
COC(=O)[C@H](C)NC(=O)CCC1CC(OC(=O)NCCc2ccc(F)cc2)CC2(CCCC(COC(=O)NCCc3ccccc3OC)O2)O1 (stereo partly drawn) 0.878
CON=C(C)CCN1CCCCc2nc(C)c(C)cc21 -0.11
CC(C)C(=O)N[C@H]1CCCN1C(=O)C=Cc1ccccc1 1.18
C#CCCCON=C1C[C@@H](O)[C@@H](O)[C@@H]2[C@@H]3C(=O)N(C[C@@H]4CCCO4)C(=O)[C@@H]3CC[C@@H]12 -0.399
COc1ccc(COC(=O)NN=C2C[C@@H](O)[C@@H](O)[C@@H]3[C@@H]4C(=O)N(C5CCCCC5)C(=O)[C@@H]4CC[C@@H]23)cc1 -0.286
CCOC(=O)[C@H](CC(C)C)NC(=O)CCC1CC(OC(=O)NCc2ccc3c(c2)OCO3)CC2(CCCC(COC(=O)NCCc3ccc(Cl)cc3)O2)O1 (stereo partly drawn) -0.166
CC(CCC(=O)OC[C@H]1O[C@H](C#Cc2ccccc2)C=C[C@@H]1Oc1ccc(C)cc1)=NO[C@@H](C)c1cc(-c2c(C)cc(C)cc2C)no1 0.333
COC(=O)[C@H](C)NC(=O)CC=C[C@@H](C)[C@@H]1C=C[C@H](O)[C@@H](CO)O1 0.253
C[C@H]1CC[C@@H](C(=O)O)N[C@@H]1c1cccc(N2CCCC2=O)c1 0.765
CO[C@@H]1[C@H](O)CO[C@H]1C=Cc1ccccc1 -0.113
COC(=O)[C@H](C)NC(=O)CCC1CC(OC(=O)NCCc2ccc(F)cc2)CC2(CCCC(COC(=O)NCc3ccccc3)O2)O1 (stereo partly drawn) 1.02
CC(C)CON=C1C[C@@H](O)[C@@H](O)[C@@H]2[C@@H]3C(=O)N(c4ccc(F)cc4F)C(=O)[C@@H]3CC[C@@H]12 -1.22
O=C1C=C[C@@H](O)[C@@H]2[C@@H]3C(=O)N(Cc4ccc5c(c4)OCO5)C(=O)[C@@H]3CC[C@@H]12 -0.129
CC[C@@H](c1ccccc1)n1c(=O)n2n(c1=O)[C@H]1[C@H](O)[C@@H]3O[C@@H]3C(=NOCc3ccccc3)[C@H]1CC2 -0.15
CC(=O)OC[C@H]1O[C@H](CC=NOC[C@@H](O)COCc2ccco2)C=C[C@@H]1OC(C)=O 0.178
C[C@H]1C=CCC(=O)OC[C@H](C)C(=O)N2CCC[C@H]2C(=O)OC1 0.73
CC(C)CON=C1C[C@@H](O)[C@@H](O)[C@@H]2[C@@H]3C(=O)N(Cc4ccc5c(c4)OCO5)C(=O)[C@@H]3CC[C@@H]12 0.64
